In the library only some 1.1% were active in any assay of this set; here they are far more common.
RPL19A-GFP yeast: modulators of TOR pathway RPL19A-GFP in S. cerevisiae. percent response vs DMSO, % at 10 µM. S. cerevisiae RPL19A-GFP strain, flow cytometry, 3 h; hits give low values. actives 0.3% (n = 330,000). AID 2025;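 active = percent response vs DMSO below 50%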;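 also: median channel GFP fluorescence of the barcoded RPL19A-GFP strain; ratio of sample median GFP to plate DMSO average so 100% = DMSO; lower means less RPL19A-GFP as with rapamycin TOR inhibition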
MEP2 TOR yeast: modulators of TOR pathway MEP2-GFP in S. cerevisiae | S. cerevisiae MEP2-GFP strain, flow cytometry GFP, 3 h; 100% = DMSO control level | actives 0.51% (n = 330,000) | AID 2016 | GFP response vs DMSO, % at 10 µM;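 active = GFP response versus DMSO above a set limit, roughly screen mean plus 3 SD, cut at about 180% in these data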;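 also: median GFP fluorescence of the barcode-gated MEP2-GFP cells per well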
CIT2 TOR yeast: modulators of TOR pathway CIT2-GFP in S. cerevisiae; GFP response vs DMSO, % at 10 µM; S. cerevisiae CIT2-GFP strain, flow cytometry, 3 h; 100 means same as DMSO wells; actives 0.065% (n = 320,000); AID 2029;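 active = GFP response relative to DMSO above a set limit, near the screen mean plus 3 SD, cut at about 150% in these data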;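 also: ratio of well median GFP fluorescence to mean of DMSO wells on the plate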
LAP4 TOR yeast: modulators of TOR pathway LAP4-GFP in S. cerevisiae. S. cerevisiae LAP4-GFP multiplex, flow cytometry GFP, 3 h; median GFP as percent of DMSO wells. GFP response vs DMSO, % at 10 µM. actives 0.34% (n = 320,000);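 active = GFP response vs DMSO above a set limit, about the screen mean plus 3 SD, cut at about 150% in these data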
AGP1-GFP MLPCN: modulators of TOR pathway AGP1-GFP in S. cerevisiae; S. cerevisiae AGP1-GFP multiplex flow cytometry, 3 h; GFP as percent of DMSO wells; GFP response vs DMSO, % at 10 µM; actives 0.02% (n = 320,000);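 active = GFP response relative to DMSO above a set limit, near screen average plus 3 SD, cut at about 150% in these data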;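 also: median GFP channel fluorescence of the gated AGP1 strain per well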
VLA-4 inh: inhibition in a human VLA-4 binding assay | P13612 | VLA-4 expressing cells, ligand binding flow cytometry | inhibition, % (about 7 µM as worked out from the volumes in the protocol) | actives 0.2% (n = 330,000) | AID 2557; in the data active = inhibition above about 50%
VLA-4 allo CP: confirmation of allosteric modulators of human VLA-4 integrin. shares compounds with VLA-4 inh. U937 cells, HUTS-21 LIBS mAb binding, flow cytometry; LDV ligand present at threefold Kd. inhibition, % at 6.7 µM. actives 2% (n = 1,300); in the data active = inhibition above about 40%;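 also: 0% = ligand without compound and 100% = no ligand background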
Starred values were filed as active, the others as inactive; ? = inconclusive; · = no result given; [ ] = remark or other dose.

SMILES	RPL19A-GFP yeast	MEP2 TOR yeast	CIT2 TOR yeast	LAP4 TOR yeast	AGP1-GFP MLPCN	VLA-4 inh	VLA-4 allo CP
O=C1CCC(C(=O)N2CCSCC2)CN1Cc1cccc(C(F)(F)F)c1 (configuration not stated)	102	100	97	97	99	1	·
CC1CCCC(C)N1C(=O)COC(=O)c1ccccc1O (configuration not stated)	99	102	94	100	99	-3	7
CCc1cc(C(=O)O)c(NC(=O)C(c2ccccc2)c2ccccc2)s1	59	218*[may fluoresce violet]	?	96	·	90*	0
CCNc1nc(Cl)nc(N(NC(C)=O)C(C)C)n1	94	87	81	102	98	7	·
CCCCCCn1nc(C(=O)OCC(=O)NC2CCS(=O)(=O)C2)c2ccccc2c1=O (configuration not stated)	110	107	95	102	101	6	·
CCN(CC)c1ccc(/C=C(\C#N)C(N)=O)cc1	·	·	·	·	·	·	-2
CCNC(=S)Nc1cc(OCC)c(N2CCOCC2)cc1OCC	113	102	106	103	109	45	1
CCC(C)/C(C)=N/NC(=O)CSc1nc2ccccc2[nH]1 (configuration not stated)	104	104	101	95	102	-17	·
COc1ccc(C(=O)OCC(=O)NC2CCCC2)c(OC)c1	102	105	97	106	96	-11	·
Cc1cccc(NC(=O)C2CCN(C(=O)c3ccccc3C)CC2)n1	106	105	100	104	109	-3	-3
COc1ccc(S(=O)(=O)N2CCOC2CNC(=O)C(=O)NCCc2ccc(S(N)(=O)=O)cc2)cc1 (configuration not stated)	100	94	118	111	106	-21	·
Cc1onc(-c2ccccc2)c1C(=O)Nc1nnc(-c2ccncc2)s1	102	104	93	109	99	2	·
Cc1ccc(-c2cc(C(=O)N3CCN(C(=O)c4ccco4)CC3)[nH]n2)c(C)c1	99	106	98	86	95	24	·
COc1ccc(C(=O)NCCS(=O)(=O)NCc2ccco2)cc1	99	101	101	107	105	6	·
CCOc1ccc(CN2CCN(CC(O)Cn3c4ccccc4c4ccccc43)CC2)cc1 (configuration not stated)	102	95	93	93	87	51*	10
O=[N+]([O-])c1ccc(Nc2ccccc2)nc1	97	90	86	101	88	-5	·
COc1ccccc1C(CNC(=O)CCNC(=O)c1ccccc1Cl)N1CCCC1 (configuration not stated)	88	101	96	89	91	6	·
CCC(=O)Nc1ccc2ccccc2c1	98	104	93	86	88	45	4
COC(=O)[C@]1(Cc2ccccc2)N[C@H](CN(C)C(=O)Nc2ccccc2)[C@@H]2C(=O)N(Cc3ccccc3)C(=O)[C@@H]21	102	98	100	96	103	43	·
Cn1c(NC(=S)Nc2ccccc2)nc2ccccc21	95	98	91	97	89	44	-15
CCCC(=O)Nc1ccc(C(=O)Nc2nc(CC(=O)OCC)cs2)cc1	97	102	94	96	99	56*	2
COc1ccc(CNC(=O)CN2C(=O)CSc3ccc(S(=O)(=O)N4CCOCC4)cc32)c(OC)c1	116	120	108	107	108	5	·
COc1cc([C@H]2c3c(cc(OC)c(O)c3OC)C[C@@H](CO)[C@@H]2CO[C@@H]2O[C@H](CO)[C@@H](O)[C@H](O)[C@H]2O)cc(OC)c1O	97	98	95	96	96	12	·
O=C(OCN1C(=O)c2ccccc2C1=O)C1CCCCC1	102	93	90	91	91	1	·
COc1cccc(CN(C)C(=O)c2cc(-c3cccs3)nc3ccccc23)c1	99	95	88	90	94	-10	·
Cc1c(N(C(=O)c2cc(=O)[nH]c3ccccc23)C(C)C)c(=O)n(-c2ccccc2)n1C	100	103	105	100	105	10	0
COc1ccc(CN2C(=O)c3cccnc3C2=O)cc1S(=O)(=O)N1CC(C)Oc2ccccc21 (configuration not stated)	102	104	97	107	106	56*	0

Source: PubChem BioAssay
